TDP1 cell noCPT: qHTS for Inhibitors of human tyrosyl-DNA phosphodiesterase 1 (TDP1): qHTS in cells in absence of CPT; DT40 Tdp1-/- hTDP1 cells, no CPT, ATP luminescence, 48 h; Potency, µM (titrated, usually from 46.2 µM), for inactives: at the highest dose activity change, negative = growth inhibition, actives largely listed as inhibitors; 420,000 tested, 15% active; note: potency is the fitted concentration of half-maximal effect; % is set by controls: 0 for no effect and ±100 for the full control effect; nearly all actives have a fitted effect of over 55% in size
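No-CPT arm: Tdp1-/-;hTDP1 DT40 cells (400/well) plus compounds, incubated ≥48 hr at 37 °C. Readout CellTiter-Glo luminescence.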
HepG2 tox: HepG2 cytotoxicity, counter-screen for TGF-b inhibitors; HepG2 CAGA-GFP viability, ATP luminescence, 18 h; Potency, µM (highest dose often 46.1 µM), for the others: top-dose activity change, negative = cytotoxicity, usual class: cytotoxic; 410,000 tested, 0.76% active; AID 588856; note: potency is the fitted concentration of half-maximal effect
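HepG2 CAGA-GFP cells (1000/well, DMEM with 1% FBS) received compound, then TGF-beta at 500 pg/mL final, and were incubated 18 hours at 37 degrees C. Viability was read by CellTiter-Glo luminescence. Media-only wells were set as complete cell-killing and DMSO as no toxicity.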
IL1B secr inh: inflammasome signaling inhibition, IL-1 beta readout; THP-1 LPS/ATP IL-1B secretion, AlphaLISA, 16 h; hits give low values; activity change, % at 57.5 µM; 360,000 tested, 4.7% active; AID 743279; in the data active = activity change below about -50%; inconclusive = mostly about -30% to -49%; note: % is set by controls: 0 for no effect and ±100 for the full control effect
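Secreted IL-1B measured by AlphaLISA bead assay after 16 h compound exposure of THP-1 cells; compounds (final up to 57.5 uM) added 1 h before LPS (250 ng/mL) and ATP (1.25 mM) stimulation; lower signal means less secretion.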
DT40 TDP1 CPT: growth inhibition of DT40 Tdp1-/-;hTDP1 cells with camptothecin (screen for TDP1 inhibitors); chicken DT40 Tdp1-/-;hTDP1 cells + 20 nM CPT, ATP luminescence, 48 h; Potency, µM (top dose mostly 46.2 µM), for inactives: top-dose activity change, negative = growth inhibition, actives largely listed as inhibitors; 420,000 tested, 12% active; AID 686979; note: potency is the fitted concentration of half-maximal effect; % is set by controls: 0 for no effect and ±100 for the full control effect; nearly all actives have a fitted effect of over 55% in size
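Cell growth measured by CellTiter-Glo luminescence after a minimum 48 h, 37 C compound exposure with 20 nM CPT in Tdp1-knockout DT40 cells stably expressing hTDP1, seeded 400/well; qHTS titration format.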
TDP1 block: TDP1 (human) enzyme inhibition | Q9NUW8 | recombinant TDP1, AlphaScreen DNA substrate cleavage | Potency, µM (highest dose often 130 µM), without a hit: top-dose activity change, negative = inhibition, actives largely listed as inhibitors | 350,000 tested, 0.28% active; note: potency is the fitted concentration of half-maximal effect; % is set by controls: 0 for no effect and ±100 for the full control effect; nearly all actives have a fitted effect of over 40% in size
Target sequence (Q9NUW8 whole entry, looked up): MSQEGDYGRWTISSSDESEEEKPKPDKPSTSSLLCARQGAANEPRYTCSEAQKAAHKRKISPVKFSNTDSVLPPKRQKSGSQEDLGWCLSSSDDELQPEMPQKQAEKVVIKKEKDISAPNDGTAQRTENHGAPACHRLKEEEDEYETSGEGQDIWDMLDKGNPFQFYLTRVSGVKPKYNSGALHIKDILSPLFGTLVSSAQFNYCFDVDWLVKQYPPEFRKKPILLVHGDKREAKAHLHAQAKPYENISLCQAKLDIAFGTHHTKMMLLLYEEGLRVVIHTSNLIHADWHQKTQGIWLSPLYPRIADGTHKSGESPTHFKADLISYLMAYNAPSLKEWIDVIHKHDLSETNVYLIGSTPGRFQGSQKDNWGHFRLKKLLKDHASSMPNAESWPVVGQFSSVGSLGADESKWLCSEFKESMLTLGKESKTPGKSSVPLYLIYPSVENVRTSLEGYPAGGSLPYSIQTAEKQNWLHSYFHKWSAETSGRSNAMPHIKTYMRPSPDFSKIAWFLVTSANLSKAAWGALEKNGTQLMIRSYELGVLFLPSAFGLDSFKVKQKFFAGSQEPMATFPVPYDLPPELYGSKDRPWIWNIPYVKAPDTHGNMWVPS
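E. coli-derived human Tdp1, 1 nM final. Cpd preinc 15 min RT; substrate 15 nM final, 5 min RT; AS bead mix 10 ug/ml final, 10 min RT. Signal loss = tyrosine-FITC cleavage. No-enzyme wells = max signal.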
TGFb inhibitor: TGF-b pathway inhibition | HepG2 CAGA-GFP TGF-b/SMAD3 reporter, GFP fluorescence, 18 h; TGF-beta stimulated, 500 pg/mL final | Potency, µM (doses to about 46.1 µM), inactives show at the top dose activity, negative = inhibition, usual class: inhibitors | 410,000 tested, 1.2% active; note: potency is the fitted concentration of half-maximal effect; % is set by controls: 0 for no effect and ±100 for the full control effect; nearly all actives have a fitted effect of over 65% in size
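First, reporter cells (HEPG2 CAGA-GFP) rested 2 h at 37 degrees C. Next, compounds were pinned in and TGF-beta added to 500 pg/mL final. After 18 h, GFP was imaged per cell and summed per well.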
The depositor's hits bear a star; ? = inconclusive; . = no result given; [ ] = another dose, or the depositor's remark. An excerpt weighted towards active compounds, which were near 19% of everything screened. Unless noted, calls come from the whole dose curve; as a rule, active = well fitted curve in the direction sought with a large enough effect; inconclusive = small, poorly fitted or top-dose-only effect, or another doubt; inactive = no such curve, though single readings can be large; an effect the other way counts as inactive or inconclusive.

SMILES | TDP1 cell noCPT | HepG2 tox | IL1B secr inh | DT40 TDP1 CPT | TDP1 block | TGFb inhibitor
CCOC(=O)N1CCC2(CC1)OC(=O)C(C)=C2C(=O)NCc1cccc(OC)c1 | ? | -23% | . | -27% | -2% | 0%
COC(=O)c1c(-c2cccs2)csc1NC(=O)COc1ccc(C(C)C)cc1 | 21µM* | -1% | . | ? | -4% | .
COc1cc(F)c(S(=O)(=O)N2CCCN(S(=O)(=O)c3cccc(N)c3)CC2)c(F)c1 | . | . | . | . | 0% | .
Cc1ccc2nc(-c3cccc(-c4cccc(Cl)c4)c3)c(NCc3ccccc3)n2c1 | ? | -29% | 0 | 9.2µM* | 8% | ?
O=C(CCN1N=C(c2ccccc2)CCC1=O)NC1CCCCC1 | -5% | -2% | -51* | -17% | . | -9%
CCCC(c1nnnn1CC1CCCO1)N1CCN(c2nc3ccccc3s2)CC1 (stereo not given) | ? | -2% | -6 | ? | 1% | -1%
COc1cc2oc3ccccc3c2cc1N(CC(=O)N1CCCCC1)S(=O)(=O)c1ccc(C)cc1 | 23µM* | -5% | 8 | ? | 4% | -14%
Cc1ncc(CCl)c2c1OC(C)(C)OC2 | 23µM* | -6% | 8 | ? | 0% | -11%
COc1cccc(NC(=O)CSc2nc3c(c(=O)n2C)SC(C)C3)c1 (stereo not given) | ? | -10% | 16 | ? | 3% | 3%
COc1ccccc1NC(=S)N(Cc1ccco1)Cc1cc2cccc(C)c2[nH]c1=O | ? | -14% | -19 | ? | 6% | 21%
Cc1ccc(Nc2c(-c3ccccc3O)nc3ccc(Br)cn23)cc1 | -1% | 1% | . | -16% | 2% | 12%
Cc1ccc(-c2nc(C=Nc3ccc(O)cc3)c(O)o2)cc1 | 10µM* | -19% | -86* | 7.3µM* | 7% | -3%
O=C(NCc1ccco1)c1ccc2c(c1)N(Cc1ccccc1)CCS2 | -12% | -5% | ? | -14% | 10% | 1%
CC(=O)c1cnn(-c2ccccc2)c1C | 6% | 3% | 11 | 8% | 2% | -2%
CC(C)[C@H](CN1CCC[C@H]1CN1C(N)=NC[C@H]1C(C)C)N1C[C@@H](Cc2ccccc2)N(CCCC2CCCC2)C1=N | ? | -5% | -60* | ? | 3% | 20%
Cc1ccc(SCC(c2ccccc2)N2CCN(CC(C)C)CCC2=O)cc1 (stereo not given) | . | -3% | . | . | 10% | -16%
CCCOc1ccc(C(=O)Nc2ccc(N3CCOCC3)cc2N2CCOCC2)cc1OCC | 21µM* | -3% | -9 | ? | . | 10%
O=C(CCc1ccccc1Cl)Nc1cc(S(=O)(=O)N2CCOCC2)ccc1N1CCCC1 | 18µM* | -8% | -13 | 15µM* | . | 0%
CC1(c2ccc(Cl)c(Cl)c2)NC(=S)N2C1NC(=S)N2c1ccccc1 (stereo not given) | ? | -10% | -73* | -22% | 4% | -36%
CCC(C)C(NC(=O)C1CCC(C)CC1)C(=O)Nc1cc(OC)ccc1OC (stereo not given) | 18µM* | -24% | 1 | ? | 7% | -19%
Cc1ccccc1NC(=O)Nc1ccc2nc(N3CCN(C)CC3)cc(C)c2c1 | ? | -7% | . | ? | 2% | 35%
CCC(O)c1c(-c2ccccc2)nn(C)c1Cl (stereo not given) | 15µM* | 5% | 78 | ? | -2% | ?
CCn1c(=O)cc(SCC(=O)Nc2cccc(C)n2)c2ccccc21 | ? | -4% | -24 | ? | 1% | 18%
O=C(CCCC(=O)NN=Cc1ccccc1Cl)NN=Cc1ccccc1Cl | 16µM* | 5% | 0 | 16µM* | . | 0%
O=S(=O)(Nc1cccc(C(F)(F)F)c1)c1cnc[nH]1 | -20% | -23% | 20 | 0% | 7% | -23%
SMILES | TDP1 cell noCPT | HepG2 tox | IL1B secr inh | DT40 TDP1 CPT | TDP1 block | TGFb inhibitor
O=C(NCC1Cc2cccc(-c3cccnc3)c2O1)c1ccc2cc[nH]c2c1 (stereo not given) | 26µM* | . | . | 2.9µM* | . | .
COc1ccc(C(O)C(CN2CCOCC2)c2ccccc2)cc1 (stereo not given) | -10% | 11% | -8 | -21% | 8% | -1%
CCOc1ccc(NC(=O)c2ccc3c(c2)CCN3S(=O)(=O)c2ccc(Cl)cc2)cc1 | ? | 1% | . | -23% | 0% | 0%
COc1ccc(-c2nc3cc(C(C)C)ccc3o2)cc1NC(=O)c1ccccc1[N+](=O)[O-] | 10µM* | 9% | . | 8.2µM* | 7% | 9%
Cc1cc2nc(-c3ccc(Cl)cc3)cc(C(F)(F)F)n2n1 | -24% | -3% | . | -29% | 2% | 7%
CN(C)c1ccc(-c2ccc3ncnc(N4CCNCC4)c3c2)cc1 | ? | . | . | -6% | 3%[56.1 µM] | .
Cc1cccc(Nc2c(-c3ccc(O)cc3)nc3ncccn23)c1 | ? | 26% | -4 | ? | 5% | 22%
O=C(NCc1ccccc1C(F)(F)F)c1cccc2c1C(=O)c1ccc(N3CCC(N4CCCCC4)CC3)cc1S2(=O)=O | 3.7µM* | -41% | -103* | 2.3µM* | . | -8%
COc1cc(CNCc2ccccn2)ccc1OCc1ccc(Cl)c(Cl)c1 | ? | -28% | -93* | ? | 3% | -10%
CCN(c1ccccc1)S(=O)(=O)c1ccc(NC(=O)c2cc(=O)c3ccc(C)c(C)c3o2)cc1 | 12µM* | -13% | . | 10µM* | 4% | -5%
